Inconclusive results are not listed. Activity calls are given as the source filed them. Unless noted, calls come from the whole dose curve; as a rule, active = well fitted curve in either direction with a large enough effect (not every such curve was filed as active); inconclusive = small, poorly fitted or top-dose-only effect, or another doubt; inactive = flat fitted curve, though single readings scatter.
Key:
[1] = biological target: Lysosomal acid glucosylceramidase (Homo sapiens) (UniProt P04062); test: Glucocerebrosidase-p2 (AID 348; in the data active = potency below about 10 µM; note: potency is the fitted concentration of half-maximal effect); settings: purified GBA, blue fluorogenic substrate, 40 min
Lysosomal acid glucosylceramidase (Homo sapiens), sequence (P04062 whole entry, looked up): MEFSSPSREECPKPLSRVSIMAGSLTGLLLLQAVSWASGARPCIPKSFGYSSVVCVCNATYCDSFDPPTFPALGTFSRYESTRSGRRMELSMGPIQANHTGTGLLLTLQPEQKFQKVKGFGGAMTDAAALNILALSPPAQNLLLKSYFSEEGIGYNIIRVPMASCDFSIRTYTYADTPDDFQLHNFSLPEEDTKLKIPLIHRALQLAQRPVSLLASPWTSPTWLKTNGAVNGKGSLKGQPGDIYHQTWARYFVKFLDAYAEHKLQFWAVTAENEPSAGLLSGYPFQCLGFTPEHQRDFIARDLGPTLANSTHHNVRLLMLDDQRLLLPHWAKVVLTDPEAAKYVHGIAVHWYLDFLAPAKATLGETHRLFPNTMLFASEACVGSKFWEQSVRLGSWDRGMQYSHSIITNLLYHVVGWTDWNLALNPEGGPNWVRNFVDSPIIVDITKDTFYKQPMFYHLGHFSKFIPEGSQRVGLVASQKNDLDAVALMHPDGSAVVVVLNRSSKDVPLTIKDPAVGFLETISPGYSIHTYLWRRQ
How it was run: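 Normal human glucocerebrosidase (0.2 nM) with blue fluorogenic substrate (80 uM final) in citrate/phosphate pH 5.9 with 10mM sodium taurocholate, 0.01% tween-20; 40 min RT, NaOH/glycine stop; fluorescence Ex 365/Em 440; AC50 from a titration from 0.6 nM upwards.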

[2] = AP1 Signaling Pathway (AID 357); settings: ME-180 AP-1-bla reporter, EGF-induced, beta-lactamase ratio, 5 h; at 7.69 µM (top of the series) unless noted; note: % is set by controls: 0 for no effect and ±100 for the full control effect
How it was run: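 AP-1-bla ME-180 cells with beta-lactamase reporter under AP-1 response element, stimulated with EC50 EGF; compounds titrated, 5 hours at 37 degrees Celsius. CCF4 read at 460/530 nm ratio; positive and negative modulators judged by AC50.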

[3] = biological target: Cytochrome P450 1A2 (Homo sapiens) (UniProt P05177); test: p450-cyp1a2 (AID 410; calls by dose curve; note: potency is the fitted concentration of half-maximal effect;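 for activity change, negative = inhibition: -100% = full effect of reference inhibitor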); settings: recombinant CYP1A2, luciferin-ME demethylation, luminescence; series mostly up to 57 µM
Cytochrome P450 1A2 (Homo sapiens), sequence (P05177 whole entry, looked up): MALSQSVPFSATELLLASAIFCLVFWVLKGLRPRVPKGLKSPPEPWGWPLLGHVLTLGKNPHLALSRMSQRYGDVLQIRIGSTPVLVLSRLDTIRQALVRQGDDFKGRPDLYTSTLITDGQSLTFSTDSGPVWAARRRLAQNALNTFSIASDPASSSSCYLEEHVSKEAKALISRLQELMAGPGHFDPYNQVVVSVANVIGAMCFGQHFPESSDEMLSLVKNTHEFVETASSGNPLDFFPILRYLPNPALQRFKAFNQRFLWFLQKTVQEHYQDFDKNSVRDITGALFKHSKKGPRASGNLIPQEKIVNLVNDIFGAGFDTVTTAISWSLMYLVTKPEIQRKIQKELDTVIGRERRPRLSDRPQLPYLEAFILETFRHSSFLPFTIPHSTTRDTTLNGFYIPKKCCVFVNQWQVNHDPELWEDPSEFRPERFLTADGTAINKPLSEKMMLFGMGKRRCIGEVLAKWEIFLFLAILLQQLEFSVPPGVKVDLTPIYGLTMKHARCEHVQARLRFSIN
How it was run: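 20nM CYP1A2, 100uM Luciferin-ME (=Km), 100mM KPO4; cpd 10 min RT; +NADPH regen, 60 min RT; stop/detect 20 min; luminescence. Normalized to furafylline 57 uM = full inhibition.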

[4] = NFAT Signaling Pathway (AID 444); settings: Jurkat NFAT-bla M1, carbachol, beta-lactamase ratio, 5 h; at 7.69 µM (top of the series) unless noted;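 note: carbachol stimulus at about its EC50 of 1 µM final; % is set by controls: 0 for no effect and ±100 for the full control effect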
How it was run: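 Jurkat cells carrying an NFAT-driven β-lactamase reporter and co-transfected muscarinic M1 receptor were treated with compound plus carbachol (1 uM final, an EC50 level) for 5 h at 37 °C. CCF4 loading followed for 1 h at RT; 460/530 nm ratio gave %activity.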

[5] = Stat Signaling Pathway (AID 446); settings: ME-180 (cervical carcinoma) SIE beta-lactamase reporter, IL-6 stimulated, 5 h; at 7.69 µM (top of the series) unless noted;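 note: ME-180 cervical cancer cells given 40 pM IL-6 alongside compound; SIE-controlled beta-lactamase reporter measured as 460/530 nm FRET emission ratio; % is set by controls: 0 for no effect and ±100 for the full control effect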
How it was run: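 Emission at 460 and 530 nm (excitation 405 nm) reports SIE-controlled beta-lactamase in ME-180 cells. Cells received compound with 40 pM IL-6 for 5 hrs at 37 C; data scaled between 300 pM IL-6 and 125 nM JAK-inhibitor controls.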

[6] = biological target: Glucocorticoid receptor (Homo sapiens) (UniProt P04150); test: GR-EFC Redistribution (AID 451; calls by dose curve; note: potency is the fitted concentration of half-maximal effect); settings: CHO-K1 GR-EFC translocation, beta-gal luminescence, 2 h
Glucocorticoid receptor (Homo sapiens), sequence (P04150 whole entry, looked up, the tested form may be a part): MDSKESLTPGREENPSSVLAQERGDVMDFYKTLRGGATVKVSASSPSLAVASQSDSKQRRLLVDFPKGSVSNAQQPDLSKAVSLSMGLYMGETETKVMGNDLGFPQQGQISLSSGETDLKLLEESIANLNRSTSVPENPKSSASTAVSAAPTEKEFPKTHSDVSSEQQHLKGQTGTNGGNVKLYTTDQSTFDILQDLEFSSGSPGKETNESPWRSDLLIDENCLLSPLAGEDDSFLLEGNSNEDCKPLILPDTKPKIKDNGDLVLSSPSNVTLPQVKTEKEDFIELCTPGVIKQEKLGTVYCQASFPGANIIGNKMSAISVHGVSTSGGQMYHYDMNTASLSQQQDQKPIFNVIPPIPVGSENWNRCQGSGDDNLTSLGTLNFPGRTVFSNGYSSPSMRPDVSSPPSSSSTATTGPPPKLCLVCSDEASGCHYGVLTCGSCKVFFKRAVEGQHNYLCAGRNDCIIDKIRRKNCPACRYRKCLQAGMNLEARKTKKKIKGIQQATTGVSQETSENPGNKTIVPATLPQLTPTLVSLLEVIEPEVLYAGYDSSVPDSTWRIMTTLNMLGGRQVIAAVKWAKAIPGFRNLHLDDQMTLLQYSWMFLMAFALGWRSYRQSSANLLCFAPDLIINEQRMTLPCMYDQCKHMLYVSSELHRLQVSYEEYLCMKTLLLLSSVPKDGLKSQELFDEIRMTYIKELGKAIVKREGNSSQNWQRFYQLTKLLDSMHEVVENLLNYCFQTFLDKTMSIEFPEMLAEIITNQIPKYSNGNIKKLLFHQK
How it was run: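 CHO-K1 cells stably expressing nuclear-localized β-gal enzyme acceptor and GR fused C-terminally to the enzyme donor fragment; ligand-driven nuclear translocation restores β-gal by complementation. Compounds titrated up to 46 uM final, 2 h at 37 °C; luminescence read.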

[7] = biological target: Mitogen-activated protein kinase 10 (Mus musculus) (UniProt Q61831); test: JNK3 AlphaScreen Assay (AID 530); settings: JNK3 lysate, c-Jun phosphorylation; series mostly up to 57.1 µM;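 note: kinase came from lysate of stimulated human HepG2 cells; signal reports phosphorylation of biotinylated GST-cJun 1-79 at Ser73 with 10 µM ATP; % is set by controls: 0 for no effect and ±100 for the full control effect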
How it was run: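 Biotinylated GST-cJun(1-79) served as substrate for JNK3 in HepG2 lysates stimulated with IL-1beta and TNF-alpha. ATP was 10 uM final, pH 7.6. Ser73 phosphorylation was quantified by AlphaScreen (680 nm excitation).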

[8] = biological target: 3',5'-cyclic-AMP phosphodiesterase 4B (Homo sapiens) (UniProt Q07343); test: qHTS Assay for Inhibitors of PDE-IV (AID 607; active = well fitted activation curve with a large enough effect in the main read-out, with a control signal flat, not every such curve was filed as active; note: % of control where 0% means no effect); settings: HEK293 ACTOne CNG channel cells, membrane potential fluorescence; series mostly up to 22.9 µM
3',5'-cyclic-AMP phosphodiesterase 4B (Homo sapiens), sequence (Q07343 whole entry, looked up): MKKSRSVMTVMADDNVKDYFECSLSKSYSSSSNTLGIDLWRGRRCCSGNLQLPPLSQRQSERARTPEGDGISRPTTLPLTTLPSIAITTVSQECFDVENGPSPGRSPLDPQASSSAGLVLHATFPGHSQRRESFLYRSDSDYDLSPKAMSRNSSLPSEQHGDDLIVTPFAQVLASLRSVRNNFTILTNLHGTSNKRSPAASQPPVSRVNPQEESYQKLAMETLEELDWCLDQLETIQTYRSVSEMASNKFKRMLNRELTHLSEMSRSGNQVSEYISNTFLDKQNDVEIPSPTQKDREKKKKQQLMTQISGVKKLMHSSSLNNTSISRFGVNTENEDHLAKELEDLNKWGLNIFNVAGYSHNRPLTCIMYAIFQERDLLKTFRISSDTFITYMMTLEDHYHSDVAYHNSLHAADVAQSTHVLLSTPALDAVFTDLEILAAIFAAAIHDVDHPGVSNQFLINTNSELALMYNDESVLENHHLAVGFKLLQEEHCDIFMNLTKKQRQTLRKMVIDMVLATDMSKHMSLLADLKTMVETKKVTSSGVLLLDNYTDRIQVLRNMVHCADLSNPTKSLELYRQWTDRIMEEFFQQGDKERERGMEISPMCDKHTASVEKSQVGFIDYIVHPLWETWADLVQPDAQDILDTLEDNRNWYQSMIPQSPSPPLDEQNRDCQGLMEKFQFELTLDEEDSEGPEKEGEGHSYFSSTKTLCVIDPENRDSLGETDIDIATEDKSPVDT
How it was run: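 The readout is membrane depolarisation from a cAMP-sensing CNG channel, detected with a potential dye at ex 535/em 590. Cells were HEK293-derived (endogenous PDE-IV) at 1000 cells/well, titrated up to 22.9 uM final.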

[9] = biological target: Cytochrome P450 3A4 (Homo sapiens) (UniProt P08684); test: qHTS Assay for Activators of Cytochrome P450 3A4 (AID 885; active = well fitted curve in the direction sought with a large enough effect; an effect the other way counts as inactive or inconclusive; note: nearly all actives have a fitted effect of over 65% in size; note: potency is the fitted concentration of half-maximal effect); settings: recombinant CYP3A4, Luciferin-PPXE luminescence, 60 min; series mostly up to 57.1 µM
Cytochrome P450 3A4 (Homo sapiens), sequence (P08684 whole entry, looked up): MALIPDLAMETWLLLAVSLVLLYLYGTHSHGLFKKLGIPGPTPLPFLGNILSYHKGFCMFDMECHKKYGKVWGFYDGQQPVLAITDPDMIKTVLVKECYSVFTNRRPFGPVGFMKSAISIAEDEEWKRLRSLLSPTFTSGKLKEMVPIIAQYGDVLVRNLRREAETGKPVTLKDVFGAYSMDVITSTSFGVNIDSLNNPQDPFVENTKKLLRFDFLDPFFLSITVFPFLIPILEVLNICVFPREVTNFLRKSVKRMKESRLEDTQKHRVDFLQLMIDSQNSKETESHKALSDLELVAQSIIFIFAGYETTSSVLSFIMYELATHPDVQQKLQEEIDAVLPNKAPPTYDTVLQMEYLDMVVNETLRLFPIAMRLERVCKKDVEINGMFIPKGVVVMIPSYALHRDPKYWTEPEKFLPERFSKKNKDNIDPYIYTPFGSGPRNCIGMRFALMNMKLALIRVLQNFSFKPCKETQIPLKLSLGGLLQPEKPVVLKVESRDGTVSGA
How it was run: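 Activators are scored by enhanced luminescence from CYP3A4 conversion of luciferin-PPXE (25uM, equal to KM) to luciferin, after 60 min at RT with an NADPH-regenerating system.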

[10] = biological target: Cytochrome P450 2D6 (Homo sapiens) (UniProt P10635); test: qHTS Assay for Inhibitors and Substrates of Cytochrome P450 2D6 (AID 891; active = well fitted curve in the direction sought with a large enough effect; an effect the other way counts as inactive or inconclusive; note: potency is the fitted concentration of half-maximal effect; nearly all actives have a fitted effect of over 60% in size); settings: recombinant CYP2D6, luciferin-ME EGE luminescence; series mostly up to 57.1 µM
Cytochrome P450 2D6 (Homo sapiens), sequence (P10635 whole entry, looked up): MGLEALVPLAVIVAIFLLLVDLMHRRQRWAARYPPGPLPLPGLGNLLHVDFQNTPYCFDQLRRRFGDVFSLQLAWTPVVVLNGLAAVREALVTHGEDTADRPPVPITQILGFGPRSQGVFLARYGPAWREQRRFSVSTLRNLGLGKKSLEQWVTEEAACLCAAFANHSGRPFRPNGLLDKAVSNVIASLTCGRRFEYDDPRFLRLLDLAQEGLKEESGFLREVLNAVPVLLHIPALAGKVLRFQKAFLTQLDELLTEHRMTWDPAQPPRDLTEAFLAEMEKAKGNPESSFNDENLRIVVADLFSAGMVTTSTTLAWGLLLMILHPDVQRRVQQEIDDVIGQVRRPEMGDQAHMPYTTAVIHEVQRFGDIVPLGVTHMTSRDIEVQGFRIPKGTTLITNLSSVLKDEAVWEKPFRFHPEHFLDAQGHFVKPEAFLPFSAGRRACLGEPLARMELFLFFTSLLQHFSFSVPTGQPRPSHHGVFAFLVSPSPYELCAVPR
How it was run: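 Luminescent read-out of luciferin formed by 5 nM human CYP2D6 demethylating 30 uM Luciferin-ME EGE (Km level) over 60 min at room temperature after NADPH regeneration addition. Data normalized to full inhibition by 1.43 uM quinidine.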

[11] = qHTS Assay for Lipid Storage Modulators (AID 1519; calls by dose curve); settings: Drosophila S3 cells, BODIPY lipid droplet/cell ratio, laser cytometry, cells loaded with oleic acid; for activity change, negative = inhibition: at 57.5 µM (top of the series)
How it was run: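 Cells seeded at 5,000 per well were treated with compounds over a concentration series and loaded with oleic acid (400 uM, as added). Lipid droplet fluorescence (488 nm excitation, 500-530 nm channel) was read by laser-scanning cytometry and normalized to 20 uM Triacsin C.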

[12] = Primary qHTS for small molecule stabilizers of the endoplasmic reticulum resident proteome: Secreted ER Calcium Modulated Protein (SERCaMP) assay (AID 1508630; active = well fitted curve in the direction sought with a large enough effect; an effect the other way counts as inactive or inconclusive; note: % is set by controls: 0 for no effect and ±100 for the full control effect); settings: SH-SY5Y GLuc-SERCaMP (Gaussia luciferase released on ER calcium loss) secretion, thapsigargin, luminescence; series mostly up to 38.4 µM
How it was run: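 The SH-SY5Y reporter protocol was run at 3 concentrations up to 38.3 uM (primary) or 11 concentrations (follow-up): 16 h compound, 100 nM thapsigargin for 4 h, then extracellular luciferase luminescence.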

[13] = measured here: cell count channel max response
[14] = measured here: lipid channel max response

Cn1cccc1C(=O)N1CCC[C@@]2(CCN(Cc3cc(C(F)(F)F)cc(C(F)(F)F)c3)C2)C1
-1.35%: max response [11, 14]
active: Potency [10] 3.98 µM
inactive: Potency [1] > 11.4 µM | activity change, negative = inhibition [2] 8.92% | Potency [3] | activity change, negative = inhibition [4] 7.04% | activity, negative = inhibition [5] 8.87% | Potency [6] > 46 µM | outcome [7] | Potency [8] | Potency [9] | activity change, negative = inhibition [11] -3.99% | Potency [12]
-0.0419%: max response [11, 13]

O=C(Nc1cccc(F)c1)N1CC[C@@]2(CCCN(C(=O)c3ccco3)C2)C1
-1.46%: max response [11, 14]
inactive: Potency [1] > 11.4 µM | activity change, negative = inhibition [2] 1.78% | activity change, negative = inhibition [4] -0.255% | activity, negative = inhibition [5] 8.88% | Potency [6] > 46 µM | outcome [7] | Potency [8] | Potency [9] | activity change, negative = inhibition [11] 0.339% | Potency [12]
active: Potency [3] 25.1 µM
-5.34%: max response [11, 13]

COc1ccc(NC(=O)N2CCCC3(CCNCC3)C2)cc1
0.941%: max response [11, 14]
inactive: Potency [1] > 11.4 µM | activity change, negative = inhibition [2] -1.83% | Potency [3] | activity change, negative = inhibition [4] 1.68% | activity, negative = inhibition [5] 5.73% | Potency [6] > 46 µM | outcome [7] | Potency [8] | Potency [9] | activity change, negative = inhibition [11] 4.28% | Potency [12]
-5.9%: max response [11, 13]

O=C(Nc1ccccc1)N1CCCC2(CCN(C(=O)c3ccco3)CC2)C1
20.3%: max response [11, 14]
12%: max response [11, 13]
active: Potency [3] 20 µM
inactive: Potency [1] > 11.4 µM | activity change, negative = inhibition [2] -8.89% | activity change, negative = inhibition [4] -7.1% | activity, negative = inhibition [5] -4.1% | Potency [6] > 46 µM | outcome [7] | Potency [8] | Potency [9] | activity change, negative = inhibition [11] 4.55% | Potency [12]

COc1ccc(NC(=O)N2CCCC3(CCN(S(C)(=O)=O)CC3)C2)cc1
-9.3%: max response [11, 13]
inactive: Potency [1] > 11.4 µM | activity change, negative = inhibition [2] -11.2% | Potency [3] | activity change, negative = inhibition [4] 21.9% | activity, negative = inhibition [5] 17.2% | Potency [6] > 46 µM | outcome [7] | Potency [8] | Potency [9] | activity change, negative = inhibition [11] 3.48% | Potency [12]
-4.34%: max response [11, 14]

Cc1noc(C)c1C(=O)N1CCC2(CCCN(C(=O)Nc3cccc(F)c3)C2)CC1
9.33%: max response [11, 13]
19.9%: max response [11, 14]
active: Potency [3] 15.8 µM
inactive: Potency [1] > 11.4 µM | activity change, negative = inhibition [2] -3.17% | activity change, negative = inhibition [4] -8.48% | activity, negative = inhibition [5] -0.0561% | Potency [6] > 46 µM | outcome [7] | Potency [8] | Potency [9] | activity change, negative = inhibition [11] 5.45% | Potency [12]

O=C(c1csnn1)N1CCC2(CC1)CN(C(c1ccccc1)c1ccccc1)C2
24.2%: max response [11, 14]
active: Potency [9] 10 µM
inactive: Potency [1] > 11.4 µM | activity change, negative = inhibition [2] 3.92% | Potency [3] | activity change, negative = inhibition [4] -2.37% | activity, negative = inhibition [5] -0.642% | Potency [6] > 46 µM | outcome [7] | Potency [8] | activity change, negative = inhibition [11] 3.78% | Potency [12]
18.7%: max response [11, 13]

CS(=O)(=O)N1CCC[C@@]2(CCN(Cc3nccs3)C2)C1
20.5%: max response [11, 14]
inactive: Potency [1] > 11.4 µM | activity change, negative = inhibition [2] -5.88% | Potency [3] | activity change, negative = inhibition [4] 5.31% | activity, negative = inhibition [5] 4.77% | Potency [6] > 46 µM | outcome [7] | Potency [8] | Potency [9] | activity change, negative = inhibition [11] 7.12% | Potency [12]
9.38%: max response [11, 13]

CS(=O)(=O)N1CCC2(CCCN(c3ccccn3)C2)CC1
active: Potency [3] 25.1 µM
inactive: Potency [1] > 11.4 µM | activity change, negative = inhibition [2] -3.01% | activity change, negative = inhibition [4] 4.17% | activity, negative = inhibition [5] 7.37% | Potency [6] > 46 µM | outcome [7] | Potency [8] | Potency [9] | activity change, negative = inhibition [11] 2.39% | Potency [12]
15.6%: max response [11, 14]
5.95%: max response [11, 13]

O=C(Nc1cccc(F)c1)N1CCCC2(CCN(S(=O)(=O)c3ccccc3)CC2)C1
13.8%: max response [11, 13]
17.3%: max response [11, 14]
inactive: Potency [1] > 11.4 µM | activity change, negative = inhibition [2] -9.39% | Potency [3] | activity change, negative = inhibition [4] -29.9% | activity, negative = inhibition [5] -7.25% | Potency [6] > 46 µM | outcome [7] | Potency [8] | Potency [9] | activity change, negative = inhibition [11] 1.65% | Potency [12]

O=C(Nc1ccccc1)N1CC[C@@]2(CCCN(C(=O)c3cnccn3)C2)C1
12.8%: max response [11, 13]
inactive: Potency [1] > 11.4 µM | activity change, negative = inhibition [2] 6.39% | Potency [3] | activity change, negative = inhibition [4] 7.42% | activity, negative = inhibition [5] -0.789% | Potency [6] > 46 µM | outcome [7] | Potency [8] | Potency [9] | activity change, negative = inhibition [11] 1.67% | Potency [12]
16%: max response [11, 14]

CC(=O)N1CCC2(CC1)CN(C(c1ccccc1)c1ccccc1)C2
21%: max response [11, 14]
active: Potency [9] 15.8 µM
inactive: Potency [1] > 11.4 µM | activity change, negative = inhibition [2] 14.1% | Potency [3] | activity change, negative = inhibition [4] -5.45% | activity, negative = inhibition [5] -8.55% | Potency [6] > 46 µM | outcome [7] | Potency [8] | activity change, negative = inhibition [11] 1.46% | Potency [12]
13.6%: max response [11, 13]
